# According to PubChem BioAssay (EPA / NIEHS):
# Several values for one entry are separate records, joined by “and”; a condition that tells them apart may be missing. Equal values may be shown once. Inconclusive results are not listed. Where a structure was tested more than once in an assay, its records may differ in their call. Activity calls are given as the source filed them. The calls were made as follows, unless noted: active = hit-call score of the fitted dose curve at least 0.9, where 1 is the maximum; inconclusive = response in the unintended direction; inactive = score below 0.9.
# Read-out: UDP glucuronosyltransferase (UGT1A1), UGT1A1 (gene 54658)
# Assay: LTEA_HepaRG_UGT1A1: Life Technologies and Expression Analysis (LTEA) Assay for UDP glucuronosyltransferase (UGT1A1) using HepaRG (AID 2283538; active = hit-call score of the fitted dose curve at least 0.9, where 1 is the maximum; inactive = score below 0.9)
# Details: mRNA level, 48 h; actives raise or lower the signal
# Outline: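 Cells are plated, cultured 48 h, switched to serum-free induction medium, then dosed 48 h at eight concentrations (max 100 uM, 0.5% DMSO). RNA is isolated and UGT1A1 expression measured by qRT-PCR; changes versus DMSO are fitted in both directions.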
Structure (SMILES),outcome,AC50
CC(Cc1ccc(OCC(=O)O)cc1)NCC(O)c1csc(C(F)(F)F)n1 (stereo unspecified),inactive,–
O=C(O)C1C(C(=O)O)C2(Cl)C(Cl)=C(Cl)C1(Cl)C2(Cl)Cl (stereo unspecified),inactive,–
c1ccc2c(c1)Nc1ccccc1S2,–,50 µM (active)
[N-]=[N+]=[N-],–,80.7 µM (active)
CCOS(=O)(=O)OCC,inactive,–
Cc1cccc(N)c1,inactive,–
ClC(Cl)(Cl)c1ccccc1,inactive,–
Cc1ccc(N)cc1N,–,15 µM (active)
CCC1(c2ccccc2)C(=O)N=C(O)NC1=O (stereo unspecified),–,50 µM (active)
CCOc1ccc(C(C)(C)COCc2cccc(Oc3ccccc3)c2)cc1,–,10.2 µM (active)
O=P1(N(CCCl)CCCl)NCCCO1 (stereo unspecified),inactive,–
c1cc2c3c(cccc3c1)CC2,inactive,–
CCN(CC)c1ccccc1,inactive,–
CCOC(=O)c1ccccc1C(=O)OCC,inactive,–

# Read-out: UDP glucuronosyltransferase (UGT1A6), UGT1A6 (gene 54578)
# Assay: LTEA_HepaRG_UGT1A6: Life Technologies and Expression Analysis (LTEA) Assay for UDP glucuronosyltransferase (UGT1A6) using HepaRG (AID 2283539; active = hit-call score of the fitted dose curve at least 0.9, where 1 is the maximum; inactive = score below 0.9)
# Details: mRNA level, 48 h; actives raise or lower the signal
# Outline: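 Differentiated HepaRG cells, ~100,000/well, were exposed for 48 h in serum-free induction medium with 0.5% DMSO to 8-point half-log series topping at 100 uM, in duplicate. mRNA measured by Fluidigm TaqMan qRT-PCR, normalized to ACTB, GAPDH and POLR2A.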
row,Structure (SMILES),outcome
1,CC(Cc1ccc(OCC(=O)O)cc1)NCC(O)c1csc(C(F)(F)F)n1 (stereo unspecified),inactive
2,O=C(O)C1C(C(=O)O)C2(Cl)C(Cl)=C(Cl)C1(Cl)C2(Cl)Cl (stereo unspecified),inactive
3,c1ccc2c(c1)Nc1ccccc1S2,inactive
4,[N-]=[N+]=[N-],inactive
5,CCOS(=O)(=O)OCC,inactive
6,Cc1cccc(N)c1,inactive
7,ClC(Cl)(Cl)c1ccccc1,inactive
8,Cc1ccc(N)cc1N,inactive
9,CCC1(c2ccccc2)C(=O)N=C(O)NC1=O (stereo unspecified),inactive
10,O=P1(N(CCCl)CCCl)NCCCO1 (stereo unspecified),inactive
11,c1cc2c3c(cccc3c1)CC2,inactive
12,CCN(CC)c1ccccc1,inactive
13,CCOC(=O)c1ccccc1C(=O)OCC,inactive

# Read-out: X-box binding protein 1 (XBP1), XBP1 (gene 7494)
# Assay: LTEA_HepaRG_XBP1: Life Technologies and Expression Analysis (LTEA) Assay for X-box binding protein 1 (XBP1) using HepaRG (AID 2283540; active = hit-call score of the fitted dose curve at least 0.9, where 1 is the maximum; inactive = score below 0.9)
# Details: mRNA level, 48 h; actives raise or lower the signal
# Outline: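 Differentiated human HepaRG cells in serum-free induction medium exposed 48 h in duplicate to eight half-log concentrations up to 100 uM in 0.5% DMSO. XBP1 mRNA measured by Fluidigm TaqMan qRT-PCR, normalized to ACTB, GAPDH, POLR2A; bidirectional fitting against DMSO.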
row,Structure (SMILES),outcome
1,CC(Cc1ccc(OCC(=O)O)cc1)NCC(O)c1csc(C(F)(F)F)n1 (stereo unspecified),inactive
2,O=C(O)C1C(C(=O)O)C2(Cl)C(Cl)=C(Cl)C1(Cl)C2(Cl)Cl (stereo unspecified),inactive
3,c1ccc2c(c1)Nc1ccccc1S2,inactive
4,[N-]=[N+]=[N-],inactive
5,CCOS(=O)(=O)OCC,inactive
6,Cc1cccc(N)c1,inactive
7,ClC(Cl)(Cl)c1ccccc1,inactive
8,Cc1ccc(N)cc1N,inactive
9,CCC1(c2ccccc2)C(=O)N=C(O)NC1=O (stereo unspecified),inactive
10,CCOc1ccc(C(C)(C)COCc2cccc(Oc3ccccc3)c2)cc1,inactive
11,O=P1(N(CCCl)CCCl)NCCCO1 (stereo unspecified),inactive
12,c1cc2c3c(cccc3c1)CC2,inactive
13,CCN(CC)c1ccccc1,inactive
14,CCOC(=O)c1ccccc1C(=O)OCC,inactive

# Read-out: not listed separately
# Assay: LTEA_HepaRG_LDH_cytotoxicity: Cytotoxicity Assessment in the Life Technologies and Expression Analysis (LTEA) Assay (AID 2283563)
# Details: not given
# Outline: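 Differentiated HepaRG cells in serum-free induction medium, exposed 48 h in duplicate to 8 half-log concentrations up to 100 uM in 0.5% DMSO. Cytotoxicity from LDH measured in spent medium, fit relative to DMSO.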
row,Structure (SMILES),outcome
1,CC(Cc1ccc(OCC(=O)O)cc1)NCC(O)c1csc(C(F)(F)F)n1 (stereo unspecified),inactive
2,O=C(O)C1C(C(=O)O)C2(Cl)C(Cl)=C(Cl)C1(Cl)C2(Cl)Cl (stereo unspecified),inactive
3,c1ccc2c(c1)Nc1ccccc1S2,inactive
4,[N-]=[N+]=[N-],inactive
5,CCOS(=O)(=O)OCC,inactive
6,Cc1cccc(N)c1,inactive
7,ClC(Cl)(Cl)c1ccccc1,inactive
8,Cc1ccc(N)cc1N,inactive
9,CCC1(c2ccccc2)C(=O)N=C(O)NC1=O (stereo unspecified),inactive
10,CCOc1ccc(C(C)(C)COCc2cccc(Oc3ccccc3)c2)cc1,inactive
11,O=P1(N(CCCl)CCCl)NCCCO1 (stereo unspecified),inactive
12,c1cc2c3c(cccc3c1)CC2,inactive
13,CCN(CC)c1ccccc1,inactive
14,CCOC(=O)c1ccccc1C(=O)OCC,inactive

# System: not listed separately
# Assay: ATG_XTT_Cytotoxicity: Cytotoxicity Assessment in the Attagene TRANS-FACTORIAL HepG2 Assay (AID 2283584)
# Details: not given
# Outline: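 HepG2 cells transiently transfected with GAL4-UAS multiple reporter units, dosed 24 h; cytotoxicity read by XTT as loss of signal versus DMSO baseline.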
row,Structure (SMILES),outcome
1,N#Cc1ccc(O)cc1,inactive
2,O=C(O)CF,inactive
3,C=CC(=O)OCC(CC)(COC(=O)C=C)COC(=O)C=C,inactive
4,CCOC(=O)c1ccccc1N,inactive
5,Cc1cc(C)c(C(=O)P(=O)(c2ccccc2)c2ccccc2)c(C)c1,inactive
6,CCOP(=S)(OCC)SCS(=O)(=O)CC,inactive
7,C=C(C)C(=O)OCC1CO1 (stereo unspecified),inactive
8,Oc1ccc(I)cc1,inactive
9,N#C/C=C/c1ccccc1,inactive
10,Cn1[nH]nnc1=S,inactive
11,Clc1ccc(Oc2ccccc2)cc1,inactive
12,O=[N+]([O-])c1cc(Cl)ccc1Cl,inactive
13,CCCCC(CC)COP(=O)(Oc1ccccc1)Oc1ccccc1 (stereo unspecified),inactive
14,COP(=O)(CCC(=O)NCO)OC,inactive
15,CC(C)(C)c1ccccc1OP(=O)(Oc1ccccc1)Oc1ccccc1,inactive

# System: not listed separately
# Assay: TOX21_p53_BLA_p2_viability: Viability Assessment in the Tox21 HCT-116 p53 Agonism Beta-lactamase Assay, Phase 2 (AID 2283591);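 also: compound exposure lasted 16 h at 37 °C; actives lower the ATP signal meaning cytotoxicity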
# Details: not given
# Outline: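 Cytotoxicity readout: CellTiter-Glo ATP luminescence, 30 min at room temperature, after the beta-lactamase read. Cells were HCT116 exposed 16 h at 37C to compounds pin-transferred at 217-fold dilution from DMSO stocks.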
Structure (SMILES),outcome,AC50
O=C(O)C1C(C(=O)O)C2(Cl)C(Cl)=C(Cl)C1(Cl)C2(Cl)Cl (stereo unspecified),inactive,–
C=CC(=O)OCC(CC)(COC(=O)C=C)COC(=O)C=C,–,46.1 µM (active) and 95.1 µM (active)
c1ccc2c(c1)Nc1ccccc1S2,inactive,–
[N-]=[N+]=[N-],inactive,–
C=C(C)C(=O)OCC1CO1 (stereo unspecified),inactive,–
CCOS(=O)(=O)OCC,inactive,–
Cc1cccc(N)c1,inactive,–
CCC1(c2ccccc2)C(=O)N=C(O)NC1=O (stereo unspecified),inactive,–
CCOc1ccc(C(C)(C)COCc2cccc(Oc3ccccc3)c2)cc1,inactive,–
O=P1(N(CCCl)CCCl)NCCCO1 (stereo unspecified),inactive,–
c1cc2c3c(cccc3c1)CC2,inactive,–
CCN(CC)c1ccccc1,inactive,–
CCOC(=O)c1ccccc1C(=O)OCC,inactive,–

# Biological target: Cellular tumor antigen p53 (Homo sapiens) (UniProt P04637)
# Sequence (P04637 whole entry, looked up): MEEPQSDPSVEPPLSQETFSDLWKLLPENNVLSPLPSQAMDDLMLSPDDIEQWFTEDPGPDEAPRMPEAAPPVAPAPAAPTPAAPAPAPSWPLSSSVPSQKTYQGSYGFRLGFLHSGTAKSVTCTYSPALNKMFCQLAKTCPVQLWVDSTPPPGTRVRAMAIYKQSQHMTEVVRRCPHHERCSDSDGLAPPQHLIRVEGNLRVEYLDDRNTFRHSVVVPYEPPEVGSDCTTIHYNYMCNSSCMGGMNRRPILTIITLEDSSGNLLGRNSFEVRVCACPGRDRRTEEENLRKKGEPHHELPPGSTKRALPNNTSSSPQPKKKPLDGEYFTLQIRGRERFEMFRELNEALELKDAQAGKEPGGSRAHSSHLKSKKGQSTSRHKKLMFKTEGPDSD
# Assay: TOX21_p53_BLA_p2_ratio: Tox21 HCT-116 p53 Agonism Beta-lactamase Assay, Ratio, Phase 2 (AID 2283592)
# Details: not given
# Outline: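 First, HCT116 reporter cells settle for 5 h at 37C. Next, DMSO compound solutions are pinned in (217-fold dilution) and left 16 h. Finally, CCF4-AM substrate is loaded 2 h at room temperature and the 460/530 nm ratio read.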
Structure (SMILES),outcome,AC50
CC(Cc1ccc(OCC(=O)O)cc1)NCC(O)c1csc(C(F)(F)F)n1 (stereo unspecified),inactive,–
O=C(O)C1C(C(=O)O)C2(Cl)C(Cl)=C(Cl)C1(Cl)C2(Cl)Cl (stereo unspecified),inactive,–
C=CC(=O)OCC(CC)(COC(=O)C=C)COC(=O)C=C,inactive,86.6 µM (active)
c1ccc2c(c1)Nc1ccccc1S2,inactive,–
[N-]=[N+]=[N-],inactive,–
C=C(C)C(=O)OCC1CO1 (stereo unspecified),inactive,–
CCOS(=O)(=O)OCC,inactive,–
Cc1cccc(N)c1,inactive,–
Cc1ccc(N)cc1N,inactive,–
CCC1(c2ccccc2)C(=O)N=C(O)NC1=O (stereo unspecified),inactive,–
O=P1(N(CCCl)CCCl)NCCCO1 (stereo unspecified),inactive,–
CCOC(=O)c1ccccc1C(=O)OCC,inactive,–
